A selection: hits, their analogues and other compounds. The true share with any hit is near 3%.
PPC-1+TRAIL kill – compounds killing PPC-1 cancer cells with TRAIL present, primary screen, TRAIL potentiator project, ATPLite luminescence, uHTS. PPC-1 cells + TRAIL, ATPLite viability luminescence. cell killing (% activity), % at 4 µM or 5 µM. actives 0.41% (n = 220,000). AID 1443, 2008;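 active = cell killing above 50% in the first pass at 4 µM, then a duplicate retest at 5 µM averaging 50% or more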
SENP8 block-1 – human SENP8 protease inhibitors, primary screen, biochemical, fluorescence, Nedd8 protein substrate, uHTS | actives 0.64% (n = 360,000) | inhibition, % at 20 µM | recombinant SENP8 | Sentrin-specific protease 8 (Homo sapiens), Q96LD8 | AID 602440, 2012; in the data active = inhibition mostly above about 40%, no sharp cut-off; inactive = mostly below about 27%
Target sequence (Q96LD8 whole entry, looked up): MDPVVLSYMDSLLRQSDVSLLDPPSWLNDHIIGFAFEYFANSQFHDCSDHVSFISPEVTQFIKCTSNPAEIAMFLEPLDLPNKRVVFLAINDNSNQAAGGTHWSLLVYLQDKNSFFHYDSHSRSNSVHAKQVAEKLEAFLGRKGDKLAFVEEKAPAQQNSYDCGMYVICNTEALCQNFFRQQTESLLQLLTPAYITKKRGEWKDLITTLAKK
SENP7 block – SENP7 protease inhibitors, primary screen, biochemical, luminescence, uHTS | Sentrin-specific protease 7 (Homo sapiens), Q9BQF6 | recombinant SENP7, Z-RLRGG-aminoluciferin luminescence, 40 min | inhibition, % at 5 µM | actives 1.5% (n = 330,000);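 active = inhibition above about 50% at the single test dose, limit read from the data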
C8 TRAIL sens – viability loss with TRAIL in NB7+C8 cells, primary screen, TRAIL sensitizer project, cell-based, ATPlite luminescence; inhibition (viability loss, TRAIL sensitization), % at 10 µM; actives 1% (n = 360,000);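 active = compounds causing at least 50% loss of cell viability in the single-dose screen, relative to plate controls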
SENP6 block – SENP6 protease inhibitors, primary screen, biochemical, luminescence, uHTS. Sentrin-specific protease 6 (Homo sapiens), Q9GZR1. Recombinant SENP6 catalytic domain, aminoluciferin luminescence. inhibition, % at 10 µM. actives 1.8% (n = 330,000);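 active = inhibition above about 50% at the single tested dose, limit read from the data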
Target sequence (Q9GZR1 628-1112 limits assumed): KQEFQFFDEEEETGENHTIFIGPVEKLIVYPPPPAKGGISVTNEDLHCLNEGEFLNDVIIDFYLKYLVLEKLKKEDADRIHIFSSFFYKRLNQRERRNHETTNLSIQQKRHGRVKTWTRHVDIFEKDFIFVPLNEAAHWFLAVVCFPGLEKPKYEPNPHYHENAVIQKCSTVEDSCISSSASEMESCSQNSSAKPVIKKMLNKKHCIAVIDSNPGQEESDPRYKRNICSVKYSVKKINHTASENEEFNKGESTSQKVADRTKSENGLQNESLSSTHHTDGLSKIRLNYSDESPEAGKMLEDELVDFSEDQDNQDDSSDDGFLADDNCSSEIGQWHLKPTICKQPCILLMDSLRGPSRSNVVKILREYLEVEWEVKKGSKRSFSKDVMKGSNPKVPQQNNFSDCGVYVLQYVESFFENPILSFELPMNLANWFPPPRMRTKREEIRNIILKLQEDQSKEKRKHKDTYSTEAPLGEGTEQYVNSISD
SENP8 block-2 – SENP8 protease inhibitors, primary screen, biochemical, luminescence; AID 2540, 2010; inhibition, % at 10 µM; Sentrin-specific protease 8 (Homo sapiens), Q96LD8; actives 1.2% (n = 330,000); purified SENP8, Z-RLRGG-aminoluciferin cleavage; in the data active = inhibition above about 50%
Of the large screens only hits and unclear results are named; the others gave an inactive call.

CCCNC(=O)C1(C)CCCN(C(=O)COc2ccc(Cl)cc2Cl)C1 (centres undefined)	none (no result: PPC-1+TRAIL kill, SENP7 block, SENP6 block, SENP8 block-2)
O=C(c1ccc(F)cc1)c1cnc(Nc2ccccc2)s1	C8 TRAIL sens 61.0
Cc1ccc(OC(=O)c2cccc([N+](=O)[O-])c2)c(-n2nc3ccccc3n2)c1	SENP7 block 90.0, SENP6 block 93.0, SENP8 block-2 86.7
CCC(C(=O)O/N=C(\N)c1ccccc1)c1ccccc1 (centres undefined)	C8 TRAIL sens 71.4
Cc1cc(-c2ccccc2)nc(N/N=C/c2ccc(O)cc2)n1	C8 TRAIL sens 76.7 (no result: PPC-1+TRAIL kill)
CSc1nnc(NC(=O)c2nc(S(=O)(=O)Cc3ccccc3)ncc2Cl)s1	C8 TRAIL sens 81.6 (no result: PPC-1+TRAIL kill)
Cc1cc(-c2csc3nc[nH]c(=S)c23)cc(C)c1C	C8 TRAIL sens 60.1
C#CCOCCOCCOCCNc1nc(N2CCN(C(=O)CCCCCCCCCCNC(=O)[C@H](CCCCN)n3cc(C)nn3)CC2)nc(N2CCN(C(=O)CCCCCCCCCCNC(=O)[C@@H]([C@H](C)CC)n3cc(CCCCCN)nn3)CC2)n1	C8 TRAIL sens 97 (no result: PPC-1+TRAIL kill)
Cc1cc(-c2ccc(N=Nc3c(S(=O)(=O)O)cc4cc(S(=O)(=O)O)cc(N)c4c3O)c(C)c2)ccc1N=Nc1c(S(=O)(=O)O)cc2cc(S(=O)(=O)O)cc(N)c2c1O	SENP8 block-2 72.2 (no result: PPC-1+TRAIL kill, SENP8 block-1, C8 TRAIL sens)
Cc1nc2c(C)cccn2c1/C(O)=C1\C(=O)C(=O)N(CCN(C)C)C1c1ccccc1 (centres undefined)	none
Cc1ccc2nc(-c3ccccn3)c(N)n2c1	none (no result: PPC-1+TRAIL kill, SENP7 block, SENP6 block, SENP8 block-2)
COc1ccc(/C=C(\C#N)c2nc3ccccc3[nH]2)cc1O	C8 TRAIL sens 52, SENP6 block 57 (no result: PPC-1+TRAIL kill)
CCN(CC)C(=O)C1=C(C)N(CCCN2CCCC2=O)C(=O)C(CC(=O)NCCCN(C)C)C1 (centres undefined)	none (no result: PPC-1+TRAIL kill, SENP7 block, SENP6 block, SENP8 block-2)
COc1ccc(C(=O)COC(=O)c2cccnc2SC)cc1	SENP7 block 71
Cc1ccccc1[C@H](NC1c2ccccc2C=Cc2ccccc21)P(=O)(c1ccccc1)c1ccccc1	none (no result: PPC-1+TRAIL kill, SENP7 block, SENP6 block, SENP8 block-2)
CC(C)C1/C(=N/O)CC(c2ccccc2)NC1c1ccccc1 (centres undefined)	none
C[C@H](CO)N1C[C@H](C)[C@@H](CN(C)C(=O)Nc2ccc(F)cc2)Oc2ncc(-c3ccc(F)cc3)cc2C1=O	none (no result: PPC-1+TRAIL kill, SENP7 block, SENP6 block, SENP8 block-2)
O=C(Cc1cccc2ccccc12)Nc1c(F)cccc1F	none (no result: PPC-1+TRAIL kill)
O=S1(=O)C=C(Sc2nnc(-c3ccccc3)o2)c2ccccc21	C8 TRAIL sens 73.1
O=C(c1ccc(N2CCCCC2)c([N+](=O)[O-])c1)N1CCOCC1	none
Nc1nonc1C(=O)N/N=C/c1ccc(-c2cccc(C(=O)O)c2)o1	SENP6 block 58 (no result: SENP8 block-1, C8 TRAIL sens)
O=C(OCn1ncc(Cl)c(Cl)c1=O)c1ccc(C(F)(F)F)cc1	C8 TRAIL sens 78.4
CC1(C)C=C(c2ccc(C=O)s2)CC(C)(C)N1C=O	PPC-1+TRAIL kill 62
C/C(CC(=O)Nc1cccc(Cl)c1Cl)=N\NC(=O)c1ccccc1C	none
Cc1ccc(C)c2c(N)c3c(nc12)CCCCC3 (tested in a mixture with another compound)	none
CCCc1ccc2ccc3ccccc3c2n1	none (no result: PPC-1+TRAIL kill, SENP7 block, SENP6 block, SENP8 block-2)
Cc1cc(NC(=O)c2cc3cccc([N+](=O)[O-])c3[nH]2)ccc1F	SENP7 block 77, SENP6 block 73, SENP8 block-2 61
N#Cc1nc(Nc2cccc(Cl)c2)c2ncn(C3CCCC3)c2n1	C8 TRAIL sens 51.8 (no result: PPC-1+TRAIL kill)
O=C(Nc1ccc(N2CCOCC2)cc1)c1csc(COCCO)n1	C8 TRAIL sens 55 (no result: PPC-1+TRAIL kill, SENP7 block, SENP6 block, SENP8 block-2)
O=C(Nc1ccc([N+](=O)[O-])cc1)Nc1nc(-c2ccc(Cl)s2)cs1	PPC-1+TRAIL kill 67 (no result: SENP7 block, SENP6 block, SENP8 block-2)
Cc1ccsc1/C=N/Nc1ccc(F)cc1F	SENP6 block 50, SENP8 block-2 56 (no result: PPC-1+TRAIL kill)
O=S(=O)(c1cccc(F)c1)N1CCN(Cc2cc3c(cc2Br)OCCO3)CC1	none (no result: PPC-1+TRAIL kill)
CCOc1ccc(/C=C/C(=O)Oc2ccc(OC)cc2)cc1	none (no result: PPC-1+TRAIL kill)
O=c1cc(-c2ccccc2)oc2ccc3ccccc3c12	C8 TRAIL sens 88 (no result: PPC-1+TRAIL kill, SENP7 block, SENP6 block, SENP8 block-2)
Nn1c(SCC(=O)Nc2ccccc2Br)nnc1-c1ccco1	none (no result: PPC-1+TRAIL kill)
COc1ccc(/C(C#N)=C/c2ccccn2)cc1	SENP6 block 64, SENP8 block-2 54
CCN(CC(=O)Nc1ccc(C(C)=O)cc1)CC(=O)Nc1cccc(OC)c1	none
O=C(Nc1ccc2oc(-c3ccccc3F)nc2c1)c1ccccc1F	none (no result: PPC-1+TRAIL kill)
CCC(=O)Nc1cccc(NC(=S)NC(=O)c2cc3ccccc3o2)c1	SENP7 block 76.0
OC[C@H]1O[C@@H](n2cnc3c(Nc4ccccc4)ncnc32)[C@H](O)[C@@H]1O	none
O=C(Nc1nc2cc3c(cc2s1)OCCO3)c1cccc(N2C(=O)CCC2=O)c1	PPC-1+TRAIL kill 67
Nc1ncnc(N)c1N=Nc1ccccc1	C8 TRAIL sens 66 (no result: PPC-1+TRAIL kill)
CCC(CN(C)C)Oc1cc(NCc2ccccc2)c2ncn(C(C)C)c2c1 (centres undefined)	SENP7 block 87, C8 TRAIL sens 58, SENP8 block-2 83 (no result: PPC-1+TRAIL kill)
Brc1cc2c(cc1/C=N/Nc1nc3ccccc3s1)OCO2	none
Nc1nc(CCl)nc(Nc2cccc3ccccc23)n1	C8 TRAIL sens 95
COc1cccc2cc(-c3ccccc3)c(=O)oc12	SENP7 block 75.0, SENP8 block-2 65.8
O=C(Nc1ccc(N2CCCC2)cc1)C(Cl)c1ccccc1 (centres undefined)	SENP6 block 65.7
Cc1cccc(-n2ncc3c(NC4CCCCC4)ncnc32)c1	C8 TRAIL sens 73
COc1ccc(NC(=O)CN2c3cccc4cccc(c34)S2(=O)=O)cc1OC	none (no result: PPC-1+TRAIL kill, SENP7 block, SENP6 block, SENP8 block-2)
CCn1nnc(NC(=O)c2ccco2)n1	none (no result: PPC-1+TRAIL kill)
CC1Oc2cc3oc4c(O)c(O)ccc4c(=O)c3c(O)c2C1(C)C (centres undefined)	C8 TRAIL sens 53 (no result: PPC-1+TRAIL kill)
O=[N+]([O-])c1cc(/C=N/N2CCOCC2)cs1	none (no result: PPC-1+TRAIL kill)
c1ccc(-c2csc(Nc3ncccn3)n2)cc1	SENP7 block 75
COC(=O)c1cnn(-c2ccc(F)cc2F)c1/C=N/NC(N)=S	none
CC(=S)/C=C1\Sc2ccccc2N1C	none
CC(N=Cc1cccc(O)c1O)c1ccccc1 (centres undefined)	SENP8 block-1 81.1
Cc1ccccc1-c1nnc(NC(=O)c2cc3ccccc3oc2=O)s1	none (no result: SENP8 block-1, SENP7 block, C8 TRAIL sens, SENP6 block, SENP8 block-2)
Cc1cc(/C=C2\SC(=S)N(C)C2=O)c(C)n1-c1ccccc1O	SENP7 block 76.6, SENP6 block 87.4, SENP8 block-2 69.8 (no result: PPC-1+TRAIL kill)
OCC1OC(n2ccc3c(NO)ncnc32)C(O)C1O (centres undefined)	C8 TRAIL sens 92.1 (no result: PPC-1+TRAIL kill, SENP7 block, SENP6 block, SENP8 block-2)
Cc1ccccc1-c1nn(-c2ccc(F)cc2F)cc1CNC1CC1	none
CC(NC(=O)CCl)c1ccc(Cl)c(Cl)c1 (centres undefined)	C8 TRAIL sens 61.3
COc1ccc(CNC(=O)CSc2nnc3c(n2)[nH]c2ccc(OC)cc23)cc1	none (no result: PPC-1+TRAIL kill)
Cn1c(-c2ncc(F)cc2F)cc2onc(-c3c(F)cccc3Cl)c2c1=O	none (no result: PPC-1+TRAIL kill)
Cc1cc(NC(=O)c2cc3n(n2)C(C(F)(F)F)CC(c2ccco2)N3)no1 (centres undefined)	C8 TRAIL sens 60.0
CN1C(=O)/C(=C2\SC(=S)N(CCCCCC(=O)O)C2=O)c2ccccc21	none
CC(C)NC(=O)N(C)C[C@H]1Oc2ncc(Br)cc2C(=O)N([C@H](C)CO)C[C@@H]1C	none (no result: PPC-1+TRAIL kill, SENP7 block, SENP6 block, SENP8 block-2)
CNC[C@@H]1OCc2ccccc2-c2ccccc2C(=O)N([C@H](C)CO)C[C@@H]1C	none (no result: PPC-1+TRAIL kill, SENP7 block, SENP6 block, SENP8 block-2)

Assay outcomes as filed in PubChem BioAssay.
